# Reference: PubChem BioAssay (EPA / NIEHS)
# Results filed as inconclusive are left out. Some structures have more than one record in an assay (separate samples or runs), and their calls can disagree. The source made the active and inactive calls. The calls were made as follows, unless noted: active = hit-call score of the fitted dose curve at least 0.9, where 1 is the maximum; inconclusive = response in the unintended direction; inactive = score below 0.9.
# What was measured:
# [1] = target: Glucocorticoid receptor (Homo sapiens) (UniProt P04150); assay: NVS_NR_hGR: NovaScreen (NVS) Nuclear Receptor Binding Assay for human Glucocorticoid Receptor (GR) (AID 2283363);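 as to AC50: activity is loss of specific radioligand binding signal relative to DMSO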
# Method in brief: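 Compounds first tested in duplicate at 25 uM, actives followed up in concentration series. Binding to extracted GR protein measured as competitive radioligand displacement, filter scintillation read 16 h post-dosing, normalised to DMSO.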
# [2] = target: Nuclear receptor subfamily 1 group I member 2 (Homo sapiens) (UniProt O75469); assay: NVS_NR_hPXR: NovaScreen (NVS) Nuclear Receptor Binding Assay for human Pregnane X Receptor (PXR) (AID 2283365);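 also: a drop in FRET signal versus DMSO baseline means the compound binds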
# Method in brief: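 Cell-free binding assay with extracted human PXR protein, read by TR-FRET 2 h after dosing; loss of signal relative to DMSO baseline indicates binding. Primary screen at 25 uM in duplicate, actives retested in concentration series.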
# [3] = target: Peroxisome proliferator-activated receptor gamma (Homo sapiens) (UniProt P37231); assay: NVS_NR_hPPARg: NovaScreen (NVS) Nuclear Receptor Binding Assay for human Peroxisome Proliferator-activated Receptor gamma (PPARg) (AID 2283370)
# Method in brief: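 Cell-free binding to extracted PPARg protein, read by fluorescence polarization 2 h after dosing; loss of signal relative to DMSO baseline marks displacement. Primary screen in duplicate at 25 uM, actives retested in concentration series.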
# [4] = target: Estrogen receptor beta (Homo sapiens) (UniProt Q92731); assay: OT_ER_ERbERb_1440: Odyssey Thera (OT) 24-hour HEK293T Protein-Complementation Assay for Estrogen Receptor-beta/-beta Homodimer (AID 2283380);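 also: fluorescence gain from ER beta LBD homodimer complementation read by laser scanning cytometry; scored as signal increase over DMSO baseline for both agonists and antagonists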
# Method in brief: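 Fluorescence increase, nuclear for agonists or whole-cell for antagonists, relative to DMSO vehicle, quantified by laser scanning cytometer after fixation and Draq5 staining. Readout from 24 h treatment of HEK293T cells carrying complementation-paired ER beta LBD (aa 310-547).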
# [5] = target: Bile acid receptor (Homo sapiens) (UniProt Q96RI1); assay: OT_FXR_FXRSRC1_0480: Odyssey Thera (OT) 8-hour HEK293T Protein-Complementation Assay for Farnesoid X receptor/SRC-1 Co-activator (AID 2283383)
# Method in brief: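 Binding of FXR to coactivator SRC-1 was read as fluorescence from a reconstituted split reporter in HEK293T cells, 8 h after chemical addition. Only increases in signal versus DMSO were fit.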
# [6] = target: Retinoic acid receptor RXR-alpha (Homo sapiens) (UniProt P19793); assay: OT_NURR1_NURR1RXRa_0480: Odyssey Thera (OT) 8-hour HEK293T Protein Complementation Assay for Nurr1/retinoid X receptor (RXR) (AID 2283385)
# Method in brief: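 Interaction of Nurr1 with RXRα read as reconstituted reporter fluorescence in a HEK293T fragment-complementation system, 8 h post-treatment; increase over DMSO baseline analysed.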
# [7] = target: Peroxisome proliferator-activated receptor gamma (Homo sapiens) (UniProt P37231); assay: OT_PPARg_PPARgSRC1_0480: Odyssey Thera (OT) 8-hour Protein-Complementation Assay for Peroxisome Proliferator-activated Receptor Gamma / SRC-1 Co-activator (AID 2283387);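 also: nuclear to cytoplasmic split Venus YFP fluorescence ratio reporting PPARg SRC-1 interaction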
# Method in brief: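 Protein-fragment complementation in HEK293T: Venus YFP halves (residues 1-158, 159-239, mutated to IFP1/IFP2) fused to PPARg/SRC-1. 8 h exposure; N/C ratio at 488 nm; DMSO negative control.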
# [8] = target: rat Androgen Receptor (AR), Ar (gene 24208) (UniProt P15207); assay: NVS_NR_rAR: NovaScreen (NVS) Nuclear Receptor Binding Assay for rat Androgen Receptor (AR) (AID 2283366)
# Method in brief: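 Actives from a duplicate single-concentration (25 uM) primary run went on to concentration series. Displacement of radioligand was counted by filtration and scintillation, 18 h post-dose, using prostate extracts from testosterone-pretreated rats, with DMSO as baseline.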
# [9] = target: Agonist Androgen Response Element (ARE), AR (gene 367) (UniProt P10275); assay: OT_AR_ARELUC_AG_1440: Odyssey Thera (OT) 24-hour CHO-K1 Luciferase Assay for Agonist Androgen Response Element (ARE) (AID 2283379)
# Method in brief: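 Readout: luciferase bioluminescence from CHO-K1 ARE-luc cells, measured 24 h post-dosing; agonism = increased mean luminescence vs DMSO controls, fitted in positive direction.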
# [10] = target: human Thyroid Receptor Alpha (TRa), THRA (gene 7067) (UniProt P10827); assay: NVS_NR_hTRa_Antagonist: NovaScreen (NVS) Nuclear Receptor Binding Assay for human Thyroid Receptor Alpha Antagonism (TRa) (AID 2283362);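 also: activity is loss of signal relative to DMSO baseline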
# Method in brief: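 Cell-free binding assay on extracted receptor protein, read 1 h after chemical dosing by AlphaLISA chemiluminescence; loss of signal relative to DMSO baseline marks antagonism. Primary screen ran in duplicate at 25 uM, with concentration series for actives.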
# [11] = target: Bile acid receptor (Homo sapiens) (UniProt Q96RI1); assay: OT_FXR_FXRSRC1_1440: Odyssey Thera (OT) 24-hour HEK293T Protein-Complementation Assay for Farnesoid X receptor/SRC-1 Co-activator (AID 2283384)
# Method in brief: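 Protein-fragment complementation: FXR and SRC-1 fused to reporter fragments that reassemble on interaction, read by fluorescence intensity. Human HEK293T cells measured 24 h post-dose; positive-direction fit versus DMSO.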
# [12] = target: Retinoic acid receptor RXR-alpha (Homo sapiens) (UniProt P19793); assay: OT_NURR1_NURR1RXRa_1440: Odyssey Thera (OT) 24-hour HEK293T Protein Complementation Assay for Nurr1/retinoid X receptor (RXR) (AID 2283386)
# Method in brief: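 Gain in fluorescence, fitted relative to DMSO, reflects Nurr1–RXRα association in HEK293T cells after 24 h dosing. Bait and prey are each linked to a reporter-protein fragment that reassembles on interaction.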
# [13] = target: Estrogen receptor (Homo sapiens) (UniProt P03372); assay: OT_ERa_GFPERaERE_0480: Odyssey Thera (OT) 8-hour HeLa Transcription Induction Assay for Estrogen Receptor (AID 2283381; active = hit-call score of the fitted dose curve at least 0.9, where 1 is the maximum; inactive = score below 0.9)
# Method in brief: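 Fluorescence microscopy with high-content image analysis measures ERE-driven GFP induction in HeLa cells at 8 h post-dose. Increases fitted against DMSO baseline.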
# [14] = target: Estrogen receptor (Homo sapiens) (UniProt P03372); assay: OT_ERa_GFPERaERE_0120: Odyssey Thera (OT) 2-hour HeLa Transcription Induction Assay for Estrogen Receptor (AID 2283382)
# Method in brief: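 Fluorescence-microscopy images of the GFP-ERα/ERE reporter, scored by high-content image algorithms, give the readout. HeLa exposure lasted 2 h, and only signal increase over DMSO was fitted.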
# Sequence of Retinoic acid receptor RXR-alpha (Homo sapiens) (P19793 whole entry, looked up, the tested form may be a part): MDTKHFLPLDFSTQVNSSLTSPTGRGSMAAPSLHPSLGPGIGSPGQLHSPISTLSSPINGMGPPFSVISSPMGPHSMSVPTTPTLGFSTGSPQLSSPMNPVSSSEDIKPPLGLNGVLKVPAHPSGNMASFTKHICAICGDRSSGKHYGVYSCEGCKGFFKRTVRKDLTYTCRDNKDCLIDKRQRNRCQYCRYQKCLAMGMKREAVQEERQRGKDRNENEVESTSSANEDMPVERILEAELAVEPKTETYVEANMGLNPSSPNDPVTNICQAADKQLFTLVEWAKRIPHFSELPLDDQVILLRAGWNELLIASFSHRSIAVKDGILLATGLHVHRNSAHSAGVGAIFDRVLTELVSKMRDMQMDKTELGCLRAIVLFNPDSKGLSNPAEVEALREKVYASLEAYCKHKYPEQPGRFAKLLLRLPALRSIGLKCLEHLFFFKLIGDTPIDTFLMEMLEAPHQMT
# Sequence of Agonist Androgen Response Element (ARE), AR (gene 367) (P10275 whole entry, looked up): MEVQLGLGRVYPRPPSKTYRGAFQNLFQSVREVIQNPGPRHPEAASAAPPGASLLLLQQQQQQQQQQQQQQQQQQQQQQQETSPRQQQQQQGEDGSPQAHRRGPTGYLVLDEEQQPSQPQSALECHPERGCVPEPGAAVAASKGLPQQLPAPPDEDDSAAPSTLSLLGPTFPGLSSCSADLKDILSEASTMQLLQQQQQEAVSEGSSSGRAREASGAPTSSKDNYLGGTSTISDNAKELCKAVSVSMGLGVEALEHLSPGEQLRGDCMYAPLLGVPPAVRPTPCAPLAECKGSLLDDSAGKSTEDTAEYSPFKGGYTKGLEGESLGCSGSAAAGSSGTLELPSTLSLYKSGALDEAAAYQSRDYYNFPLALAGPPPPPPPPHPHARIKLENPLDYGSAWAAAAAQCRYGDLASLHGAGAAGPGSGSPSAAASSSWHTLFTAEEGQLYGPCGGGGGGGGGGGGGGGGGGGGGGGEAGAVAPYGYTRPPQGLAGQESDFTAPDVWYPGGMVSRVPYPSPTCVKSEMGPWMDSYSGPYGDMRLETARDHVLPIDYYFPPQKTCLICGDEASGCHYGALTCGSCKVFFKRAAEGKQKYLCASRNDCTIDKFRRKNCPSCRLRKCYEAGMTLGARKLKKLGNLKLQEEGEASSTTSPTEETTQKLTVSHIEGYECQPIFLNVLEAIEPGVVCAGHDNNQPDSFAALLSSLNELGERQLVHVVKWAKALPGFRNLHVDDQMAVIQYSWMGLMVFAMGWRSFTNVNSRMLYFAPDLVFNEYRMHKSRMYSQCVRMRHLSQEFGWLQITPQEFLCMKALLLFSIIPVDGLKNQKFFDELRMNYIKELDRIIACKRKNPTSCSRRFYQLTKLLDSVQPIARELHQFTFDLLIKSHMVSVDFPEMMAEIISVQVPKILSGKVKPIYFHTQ
# Sequence of Bile acid receptor (Homo sapiens) (Q96RI1 whole entry, looked up, the tested form may be a part): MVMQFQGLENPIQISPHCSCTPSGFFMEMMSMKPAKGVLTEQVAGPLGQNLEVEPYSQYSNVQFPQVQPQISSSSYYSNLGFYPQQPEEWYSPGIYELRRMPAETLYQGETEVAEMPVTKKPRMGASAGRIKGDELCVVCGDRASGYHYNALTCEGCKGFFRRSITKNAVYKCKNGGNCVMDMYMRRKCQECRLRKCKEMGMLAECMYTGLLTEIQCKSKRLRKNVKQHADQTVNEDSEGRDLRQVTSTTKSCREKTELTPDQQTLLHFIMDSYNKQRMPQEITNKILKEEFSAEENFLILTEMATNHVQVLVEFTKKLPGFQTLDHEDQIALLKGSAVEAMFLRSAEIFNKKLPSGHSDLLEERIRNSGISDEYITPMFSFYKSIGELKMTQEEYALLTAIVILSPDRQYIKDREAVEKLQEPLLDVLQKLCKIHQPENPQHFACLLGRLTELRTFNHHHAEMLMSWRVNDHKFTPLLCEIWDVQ
# Sequence of Estrogen receptor beta (Homo sapiens) (Q92731 whole entry, looked up, the tested form may be a part): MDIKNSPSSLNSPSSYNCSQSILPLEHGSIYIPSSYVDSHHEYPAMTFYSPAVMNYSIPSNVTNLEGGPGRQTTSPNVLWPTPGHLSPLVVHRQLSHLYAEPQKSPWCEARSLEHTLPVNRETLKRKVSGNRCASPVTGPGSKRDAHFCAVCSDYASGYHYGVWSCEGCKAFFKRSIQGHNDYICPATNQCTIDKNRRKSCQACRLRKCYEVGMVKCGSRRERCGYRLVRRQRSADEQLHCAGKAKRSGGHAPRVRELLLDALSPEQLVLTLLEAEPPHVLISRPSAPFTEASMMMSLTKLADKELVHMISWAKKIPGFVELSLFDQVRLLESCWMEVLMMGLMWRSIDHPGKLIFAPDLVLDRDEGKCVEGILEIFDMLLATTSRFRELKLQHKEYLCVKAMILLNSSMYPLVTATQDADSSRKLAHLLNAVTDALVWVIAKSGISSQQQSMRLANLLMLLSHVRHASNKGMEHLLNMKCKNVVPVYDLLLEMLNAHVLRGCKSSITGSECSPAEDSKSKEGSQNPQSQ
# Sequence of Glucocorticoid receptor (Homo sapiens) (P04150 whole entry, looked up): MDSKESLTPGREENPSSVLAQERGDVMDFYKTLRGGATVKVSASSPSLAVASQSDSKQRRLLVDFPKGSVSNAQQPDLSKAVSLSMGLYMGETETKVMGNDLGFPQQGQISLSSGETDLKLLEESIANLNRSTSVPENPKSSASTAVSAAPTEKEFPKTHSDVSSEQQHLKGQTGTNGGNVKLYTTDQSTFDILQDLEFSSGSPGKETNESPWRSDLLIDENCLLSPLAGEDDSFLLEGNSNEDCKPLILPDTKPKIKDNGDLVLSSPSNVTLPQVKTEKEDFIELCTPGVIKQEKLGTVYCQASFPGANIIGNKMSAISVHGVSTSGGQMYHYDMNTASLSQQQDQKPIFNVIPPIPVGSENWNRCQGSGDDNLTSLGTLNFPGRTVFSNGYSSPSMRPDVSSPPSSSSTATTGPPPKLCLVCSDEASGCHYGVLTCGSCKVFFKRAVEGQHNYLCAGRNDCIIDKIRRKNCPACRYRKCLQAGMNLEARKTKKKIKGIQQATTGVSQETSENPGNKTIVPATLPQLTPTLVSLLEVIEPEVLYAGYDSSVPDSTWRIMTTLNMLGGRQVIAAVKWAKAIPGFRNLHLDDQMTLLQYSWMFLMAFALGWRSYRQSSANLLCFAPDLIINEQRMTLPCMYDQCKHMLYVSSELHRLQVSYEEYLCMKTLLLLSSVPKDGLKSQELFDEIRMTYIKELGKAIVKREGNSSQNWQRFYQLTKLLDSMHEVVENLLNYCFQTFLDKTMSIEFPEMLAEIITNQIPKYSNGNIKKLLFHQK
# Sequence of rat Androgen Receptor (AR), Ar (gene 24208) (P15207 whole entry, looked up): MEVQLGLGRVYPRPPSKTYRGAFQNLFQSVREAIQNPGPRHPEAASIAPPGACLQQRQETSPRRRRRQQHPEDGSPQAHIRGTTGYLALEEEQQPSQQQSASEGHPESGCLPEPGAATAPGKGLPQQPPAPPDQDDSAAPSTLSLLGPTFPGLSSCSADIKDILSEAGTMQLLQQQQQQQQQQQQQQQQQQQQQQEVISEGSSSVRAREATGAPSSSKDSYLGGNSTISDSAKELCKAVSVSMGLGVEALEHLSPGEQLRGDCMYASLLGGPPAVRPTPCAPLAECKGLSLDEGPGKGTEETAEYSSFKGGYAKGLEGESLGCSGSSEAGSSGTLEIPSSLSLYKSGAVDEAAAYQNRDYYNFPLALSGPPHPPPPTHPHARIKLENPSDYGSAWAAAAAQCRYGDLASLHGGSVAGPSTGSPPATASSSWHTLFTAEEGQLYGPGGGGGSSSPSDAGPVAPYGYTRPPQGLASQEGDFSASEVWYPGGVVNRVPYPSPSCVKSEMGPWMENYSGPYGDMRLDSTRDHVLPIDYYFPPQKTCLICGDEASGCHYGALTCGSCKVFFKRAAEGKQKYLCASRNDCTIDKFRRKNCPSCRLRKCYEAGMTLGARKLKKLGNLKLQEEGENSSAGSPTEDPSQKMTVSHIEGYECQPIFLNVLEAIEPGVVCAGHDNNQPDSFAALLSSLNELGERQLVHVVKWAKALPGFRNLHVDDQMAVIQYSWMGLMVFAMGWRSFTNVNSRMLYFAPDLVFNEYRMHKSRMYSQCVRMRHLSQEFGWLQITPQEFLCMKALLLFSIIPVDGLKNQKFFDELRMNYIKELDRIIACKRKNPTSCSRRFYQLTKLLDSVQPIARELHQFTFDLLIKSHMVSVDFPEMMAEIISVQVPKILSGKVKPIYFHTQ
# Sequence of Peroxisome proliferator-activated receptor gamma (Homo sapiens) (P37231 whole entry, looked up, the tested form may be a part): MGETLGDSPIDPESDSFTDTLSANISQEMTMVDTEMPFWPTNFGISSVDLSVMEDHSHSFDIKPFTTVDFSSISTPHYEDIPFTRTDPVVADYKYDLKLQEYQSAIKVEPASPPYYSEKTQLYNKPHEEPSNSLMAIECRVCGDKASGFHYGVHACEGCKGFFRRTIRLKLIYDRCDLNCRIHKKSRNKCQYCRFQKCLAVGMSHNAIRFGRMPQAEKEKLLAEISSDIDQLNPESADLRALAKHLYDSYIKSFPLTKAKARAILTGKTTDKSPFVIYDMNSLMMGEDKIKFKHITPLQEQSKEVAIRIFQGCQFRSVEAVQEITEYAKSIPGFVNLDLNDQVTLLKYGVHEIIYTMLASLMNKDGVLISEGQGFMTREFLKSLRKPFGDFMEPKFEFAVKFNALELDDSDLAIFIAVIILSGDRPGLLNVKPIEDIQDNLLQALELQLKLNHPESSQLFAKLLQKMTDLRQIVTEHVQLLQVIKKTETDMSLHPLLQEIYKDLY
# Sequence of Nuclear receptor subfamily 1 group I member 2 (Homo sapiens) (O75469 whole entry, looked up): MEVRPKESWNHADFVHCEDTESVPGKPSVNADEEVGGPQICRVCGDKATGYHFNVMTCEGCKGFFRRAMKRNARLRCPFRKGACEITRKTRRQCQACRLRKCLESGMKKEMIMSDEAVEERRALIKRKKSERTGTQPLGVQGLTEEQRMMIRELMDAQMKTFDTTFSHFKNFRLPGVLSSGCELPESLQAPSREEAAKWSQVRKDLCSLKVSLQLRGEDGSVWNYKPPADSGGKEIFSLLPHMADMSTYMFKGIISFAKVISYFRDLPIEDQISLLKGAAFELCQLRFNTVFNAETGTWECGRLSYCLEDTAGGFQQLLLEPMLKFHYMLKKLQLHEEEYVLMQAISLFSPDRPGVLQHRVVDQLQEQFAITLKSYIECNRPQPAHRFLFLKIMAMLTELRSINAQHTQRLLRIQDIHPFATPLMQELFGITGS
structure (smiles),measurement,setting,value
C=C1CC[C@H](O)C/C1=C/C=C1\CCC[C@]2(C)[C@@H]([C@H](C)/C=C/[C@H](C)C(C)C)CC[C@@H]12,AC50,[1],25 µM (active)
same,AC50,[2],12 µM (active)
same,outcome,[3],inactive
same,outcome,[4],inactive
same,AC50,[5],36.8 µM (active)
same,outcome,[6],inactive
same,outcome,[7],inactive
CCCCCCCCC=CCCCCCCCC1=NCCN1CCO,AC50,[1],5.02 µM (active)
same,AC50,[8],7.33 µM (active)
same,outcome,[9],inactive
same,outcome,[7],inactive
CCCCC(CC)COC(=O)c1ccc(O)cc1 (stereo not drawn),AC50,[1],3.11 µM (active)
same,outcome,[2],inactive
same,AC50,[4],1.92 µM (active)
same,outcome,[6],inactive
Nc1ccc2cc(S(=O)(=O)O)cc(O)c2c1N=Nc1ccccc1C(F)(F)F,AC50,[10],20 µM (active)
same,AC50,[1],5.65 µM (active)
same,AC50,[3],2.32 µM (active)
same,outcome,[4],inactive
same,outcome,[7],inactive
O=C1NC2NC(=O)NC2N1 (stereo not drawn),outcome,[2],inactive
same,AC50,[4],7.06 µM (active)
same,outcome,[5],inactive
same,outcome,[11],inactive
same,outcome,[6],inactive
same,outcome,[12],inactive
same,outcome,[7],inactive
CCOc1ccc(N=Nc2ccc(C=Cc3ccc(N=Nc4ccc(OCC)cc4)cc3S(=O)(=O)O)c(S(=O)(=O)O)c2)cc1,AC50,[10],14.1 µM (active)
same,AC50,[1],3.4 µM (active)
same,AC50,[2],0.695 µM (active)
same,outcome,[3],inactive
same,outcome,[6],inactive
same,outcome,[7],inactive
CC(C)CCCCCCc1ccc(OCCOCCO)cc1,outcome,[2],inactive
same,AC50,[9],3.19 µM (active)
same,AC50,[4],25 µM (active)
same,outcome,[13],inactive
same,outcome,[14],inactive
same,outcome,[7],inactive
COc1ccccc1N=Nc1c(S(=O)(=O)O)cc2cc(S(=O)(=O)O)cc(NC(C)=O)c2c1O,AC50,[10],8.29 µM (active)
same,outcome,[3],inactive
same,outcome,[4],inactive
same,outcome,[6],inactive
same,outcome,[12],inactive
same,outcome,[7],inactive
Nc1ccc(N)c2c1C(=O)c1ccccc1C2=O,outcome,[10],inactive
same,AC50,[9],1.71 µM (active)
same,outcome,[4],inactive
same,outcome,[11],inactive
CCCCCCCCc1ccc(S(=O)(=O)O)cc1,AC50,[1],17 µM (active)
same,AC50,[3],4.22 µM (active)
same,outcome,[3],inactive
same,outcome,[4],inactive
same,outcome,[5],inactive
same,outcome,[11],inactive
same,outcome,[7],inactive
[O-]n1ccccc1=S.[O-]n1ccccc1=S.[Zn+2],AC50,[10],1.1 µM (active)
same,AC50,[1],0.776 µM (active)
same,outcome,[4],inactive
same,outcome,[7],inactive
CCCCCCCCN1CCCC1=O,outcome,[2],inactive
same,outcome,[4],inactive
same,AC50,[5],50 µM (active)
same,outcome,[11],inactive
same,outcome,[6],inactive
same,outcome,[12],inactive
same,outcome,[7],inactive
CSCCC=O,outcome,[2],inactive
same,outcome,[3],inactive
same,outcome,[4],inactive
same,outcome,[5],inactive
same,outcome,[11],inactive
same,outcome,[6],inactive
same,outcome,[7],inactive
CCOc1ccc(NC(=O)CC(C)=O)cc1,AC50,[1],1.99 µM (active)
CCCCCCCCCCCCCCN(CCO)CCO,AC50,[1],8.13 µM (active)
same,outcome,[2],inactive
same,outcome,[7],inactive
Cc1cc(S(=O)(=O)O)ccc1N=Nc1c(O)ccc2ccccc12,AC50,[10],17.6 µM (active)
same,outcome,[4],inactive
same,outcome,[11],inactive
same,outcome,[12],inactive
same,outcome,[7],inactive
CCC(=O)O[C@@H]1C[C@H]2CC[C@]1(C)C2(C)C,outcome,[1],inactive
same,outcome,[3],inactive
same,outcome,[4],inactive
same,outcome,[12],inactive
same,outcome,[7],inactive
CC1(C)C(=O)N(Cl)C(=O)N1Br,outcome,[10],inactive
same,outcome,[7],inactive
Cc1ccc(S(N)(=O)=O)cc1,outcome,[1],inactive
same,outcome,[2],inactive
same,outcome,[5],inactive
same,outcome,[7],inactive
Oc1ccc2cc(SSc3ccc4cc(O)ccc4c3)ccc2c1,outcome,[10],inactive
same,outcome,[2],inactive
same,outcome,[3],inactive
same,AC50,[11],75.3 µM (active)
same,AC50,[6],78.7 µM (active)
same,AC50,[12],19.7 µM (active)
same,outcome,[7],inactive
CCCCCCCCCCCCN1CCCCCC1=O,outcome,[2],inactive
same,outcome,[4],inactive
same,AC50,[5],11.3 µM (active)
same,AC50,[6],44.3 µM (active)
OC[C@H]1O[C@@H]2O[C@H]3[C@H](O)[C@@H](O)[C@@H](O[C@H]4[C@H](O)[C@@H](O)[C@@H](O[C@H]5[C@H](O)[C@@H](O)[C@@H](O[C@H]6[C@H](O)[C@@H](O)[C@@H](O[C@H]7[C@H](O)[C@@H](O)[C@@H](O[C@H]8[C@H](O)[C@@H](O)[C@@H](O[C@H]9[C@H](O)[C@@H](O)[C@@H](O[C@H]1[C@H](O)[C@H]2O)O[C@@H]9CO)O[C@@H]8CO)O[C@@H]7CO)O[C@@H]6CO)O[C@@H]5CO)O[C@@H]4CO)O[C@@H]3CO,outcome,[10],inactive
same,AC50,[2],4.18 µM (active)
same,outcome,[4],inactive
same,outcome,[6],inactive
same,outcome,[7],inactive
CC(CN=Cc1ccccc1O)N=Cc1ccccc1O (stereo not drawn),outcome,[10],inactive
same,outcome,[4],inactive
same,outcome,[7],inactive
CC(C)c1ccccc1O,outcome,[2],inactive
same,outcome,[4],inactive
same,outcome,[5],inactive
same,outcome,[6],inactive
COc1ccc(N=Nc2cc(C)c(N=Nc3ccc(S(=O)(=O)O)cc3)cc2OC)cc1,AC50,[1],1.91 µM (active)
same,AC50,[2],8.57 µM (active)
same,outcome,[3],inactive
same,outcome,[4],inactive
same,outcome,[7],inactive
Oc1c(Cl)cc(Cl)c(Cl)c1Cc1c(O)c(Cl)cc(Cl)c1Cl,AC50,[1],4.34 µM (active)
same,AC50,[8],2.06 µM (active)
CCC(C)c1cc([N+](=O)[O-])cc([N+](=O)[O-])c1OC(=O)OC(C)C (stereo not drawn),AC50,[1],5.81 µM (active)
Cc1ccc(S(=O)(=O)Oc2ccc(N=Nc3ccc(-c4ccc(N=Nc5c(O)ccc6cc(S(=O)(=O)O)cc(S(=O)(=O)O)c56)c(C)c4)cc3C)cc2)cc1,AC50,[10],3.09 µM (active)
same,AC50,[1],0.548 µM (active)
same,AC50,[2],0.701 µM (active)
same,AC50,[8],0.463 µM (active)
same,outcome,[3],inactive
same,outcome,[4],inactive
same,outcome,[11],inactive
same,AC50,[6],35 µM (active)
same,outcome,[7],inactive
Clc1ccc(C(c2ccccc2Cl)C(Cl)Cl)cc1 (stereo not drawn),outcome,[2],inactive
same,AC50,[4],5.53 µM (active)
same,outcome,[6],inactive
CCc1ccc(O)cc1,outcome,[2],inactive
same,outcome,[9],inactive
same,outcome,[4],inactive
same,outcome,[6],inactive
same,outcome,[12],inactive
same,outcome,[7],inactive
